In the supplement of paper PMC10849652:
Of roughly 7,900 targets only a part is listed; those with a hit were picked by preference. About 0.6% of all pairs of compound and target were hits. Values without a mark were called inactive.

Experiments:
Test in all cases: log2 fold change, soluble protein after heating vs DMSO (PISA); higher = thermal stabilisation; K562 cells, 10 uM, 30 min; active = over 0.2 and 3.5 SD of the protein, either way, in both replicates (recomputed)
[1] = compound: COC1=CC=C(C=C1)CN2C=CC3=C2C=C(C=C3)C(=O)NO
How it was run: (§1)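 Quantification of soluble protein used TMTpro 16plex LC-MS/MS, with channel sums equalised. Samples were the supernatant after 21,000xg for 90 min of pooled aliquots from K562 cells (2×10^6 cells/mL) treated with 10 μM compound for 30 min, heated for 3 min over 48°C-58°C, and extracted in PBS with 0.5% NP-40 at 4°C. Values, from duplicates, describe thermal stability against control samples on a log2 fold-change scale.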

filanesib = compound: CON(C)C(=O)N1N=C(c2cc(F)ccc2F)S[C@@]1(CCCN)c1ccccc1 [filanesib]
How it was run: as §1

zotarolimus = compound: CO[C@H]1C[C@@H]2CC[C@@H](C)[C@@](O)(O2)C(=O)C(=O)N2CCCC[C@H]2C(=O)O[C@H]([C@H](C)C[C@@H]2CC[C@H](n3cnnn3)[C@H](OC)C2)CC(=O)[C@H](C)/C=C(\C)[C@@H](O)[C@@H](OC)C(=O)[C@H](C)C[C@H](C)/C=C/C=C/C=C/1C [zotarolimus]
How it was run: as §1

idasanutlin = compound: COc1cc(C(=O)O)ccc1NC(=O)[C@@H]1N[C@@H](CC(C)(C)C)[C@](C#N)(c2ccc(Cl)cc2F)[C@H]1c1cccc(Cl)c1F [idasanutlin]
How it was run: as §1

alisertib = compound: COc1cc(Nc2ncc3c(n2)-c2ccc(Cl)cc2C(c2c(F)cccc2OC)=NC3)ccc1C(=O)O [alisertib]
How it was run: as §1

[2] = compound: COc1cc2nc(-c3cc(F)ccc3O)nc(N[C@@H]3CNC[C@H]3C(C)(C)O)c2cc1OC
How it was run: as §1

gefitinib = compound: COc1cc2ncnc(Nc3ccc(F)c(Cl)c3)c2cc1OCCCN1CCOCC1 [gefitinib]
How it was run: as §1

[3] = compound: COc1cccc2cc(-c3nc([C@H]4CC[C@H](C(=O)O)CC4)n4ncnc(N)c34)[nH]c12
How it was run: as §1

lapatinib = compound: CS(=O)(=O)CCNCc1ccc(-c2ccc3ncnc(Nc4ccc(OCc5cccc(F)c5)c(Cl)c4)c3c2)o1 [lapatinib]
How it was run: as §1

pictilisib = compound: CS(=O)(=O)N1CCN(Cc2cc3nc(-c4cccc5[nH]ncc45)nc(N4CCOCC4)c3s2)CC1 [pictilisib]
How it was run: as §1

Chain of UniProt Q7Z7A3 (Q7Z7A3 whole entry, looked up): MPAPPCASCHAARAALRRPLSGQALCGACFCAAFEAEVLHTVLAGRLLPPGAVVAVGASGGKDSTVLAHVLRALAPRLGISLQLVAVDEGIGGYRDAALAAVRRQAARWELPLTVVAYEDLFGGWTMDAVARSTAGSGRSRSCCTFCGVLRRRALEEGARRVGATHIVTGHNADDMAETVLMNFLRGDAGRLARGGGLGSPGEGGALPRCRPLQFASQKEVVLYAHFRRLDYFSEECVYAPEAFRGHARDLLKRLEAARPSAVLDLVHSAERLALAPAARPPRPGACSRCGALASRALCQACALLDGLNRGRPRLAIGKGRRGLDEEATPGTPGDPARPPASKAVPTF
Chain of UniProt O94905 (O94905 whole entry, looked up): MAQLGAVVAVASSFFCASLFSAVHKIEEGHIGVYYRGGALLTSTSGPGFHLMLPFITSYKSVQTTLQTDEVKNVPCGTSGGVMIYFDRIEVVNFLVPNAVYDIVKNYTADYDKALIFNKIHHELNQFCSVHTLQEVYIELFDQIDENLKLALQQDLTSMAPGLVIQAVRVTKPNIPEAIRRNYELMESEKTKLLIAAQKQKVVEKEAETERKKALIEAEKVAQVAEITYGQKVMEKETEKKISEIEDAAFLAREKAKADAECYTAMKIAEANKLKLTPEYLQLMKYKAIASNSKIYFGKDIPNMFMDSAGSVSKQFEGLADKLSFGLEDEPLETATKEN
Chain of UniProt Q9UBM7 (Q9UBM7 whole entry, looked up): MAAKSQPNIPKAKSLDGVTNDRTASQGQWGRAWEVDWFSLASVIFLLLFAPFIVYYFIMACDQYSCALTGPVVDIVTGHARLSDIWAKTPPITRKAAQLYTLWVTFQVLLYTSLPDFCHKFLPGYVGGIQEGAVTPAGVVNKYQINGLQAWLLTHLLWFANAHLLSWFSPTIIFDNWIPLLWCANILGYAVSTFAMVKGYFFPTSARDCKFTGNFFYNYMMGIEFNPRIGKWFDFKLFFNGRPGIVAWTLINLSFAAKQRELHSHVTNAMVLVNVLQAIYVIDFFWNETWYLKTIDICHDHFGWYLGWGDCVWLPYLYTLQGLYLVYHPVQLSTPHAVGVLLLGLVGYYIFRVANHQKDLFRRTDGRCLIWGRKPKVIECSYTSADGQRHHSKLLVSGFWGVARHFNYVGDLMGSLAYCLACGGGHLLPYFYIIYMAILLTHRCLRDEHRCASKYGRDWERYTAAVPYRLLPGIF
Chain of UniProt P09622 (P09622 whole entry, looked up): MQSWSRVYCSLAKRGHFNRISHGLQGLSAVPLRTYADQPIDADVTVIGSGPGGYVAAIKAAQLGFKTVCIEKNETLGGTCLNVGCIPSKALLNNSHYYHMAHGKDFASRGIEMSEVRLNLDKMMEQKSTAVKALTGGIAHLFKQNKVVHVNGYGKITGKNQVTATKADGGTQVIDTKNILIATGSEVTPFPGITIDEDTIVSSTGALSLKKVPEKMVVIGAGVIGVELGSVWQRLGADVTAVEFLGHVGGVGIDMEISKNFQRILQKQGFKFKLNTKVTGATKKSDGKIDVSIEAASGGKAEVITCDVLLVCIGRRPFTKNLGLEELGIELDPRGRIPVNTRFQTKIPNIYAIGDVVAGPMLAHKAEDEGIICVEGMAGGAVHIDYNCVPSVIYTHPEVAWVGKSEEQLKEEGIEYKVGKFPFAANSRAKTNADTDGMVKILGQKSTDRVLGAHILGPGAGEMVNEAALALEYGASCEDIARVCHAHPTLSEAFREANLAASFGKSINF
Chain of UniProt Q9UBQ6 (Q9UBQ6 whole entry, looked up): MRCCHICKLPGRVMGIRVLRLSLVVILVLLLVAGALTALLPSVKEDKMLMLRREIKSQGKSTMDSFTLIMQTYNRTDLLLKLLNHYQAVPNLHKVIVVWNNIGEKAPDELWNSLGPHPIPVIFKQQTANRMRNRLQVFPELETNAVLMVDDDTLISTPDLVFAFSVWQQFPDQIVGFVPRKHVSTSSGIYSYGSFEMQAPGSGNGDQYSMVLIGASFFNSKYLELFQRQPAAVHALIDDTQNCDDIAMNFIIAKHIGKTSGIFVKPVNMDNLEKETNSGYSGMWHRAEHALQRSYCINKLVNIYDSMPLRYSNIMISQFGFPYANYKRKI
Chain of UniProt P26641 (P26641 whole entry, looked up): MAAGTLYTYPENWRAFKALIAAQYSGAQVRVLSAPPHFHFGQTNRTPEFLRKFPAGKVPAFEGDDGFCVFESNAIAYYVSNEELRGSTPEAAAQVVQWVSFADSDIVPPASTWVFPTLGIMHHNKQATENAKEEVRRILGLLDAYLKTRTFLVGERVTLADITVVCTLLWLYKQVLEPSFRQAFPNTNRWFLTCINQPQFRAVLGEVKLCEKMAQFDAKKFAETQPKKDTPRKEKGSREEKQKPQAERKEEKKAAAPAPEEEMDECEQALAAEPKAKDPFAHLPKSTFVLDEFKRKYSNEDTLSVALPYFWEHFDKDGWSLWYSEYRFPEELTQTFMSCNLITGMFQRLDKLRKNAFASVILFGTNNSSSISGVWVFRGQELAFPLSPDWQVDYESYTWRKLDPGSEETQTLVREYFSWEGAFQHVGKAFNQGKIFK
Chain of UniProt Q6UX04 (Q6UX04 whole entry, looked up): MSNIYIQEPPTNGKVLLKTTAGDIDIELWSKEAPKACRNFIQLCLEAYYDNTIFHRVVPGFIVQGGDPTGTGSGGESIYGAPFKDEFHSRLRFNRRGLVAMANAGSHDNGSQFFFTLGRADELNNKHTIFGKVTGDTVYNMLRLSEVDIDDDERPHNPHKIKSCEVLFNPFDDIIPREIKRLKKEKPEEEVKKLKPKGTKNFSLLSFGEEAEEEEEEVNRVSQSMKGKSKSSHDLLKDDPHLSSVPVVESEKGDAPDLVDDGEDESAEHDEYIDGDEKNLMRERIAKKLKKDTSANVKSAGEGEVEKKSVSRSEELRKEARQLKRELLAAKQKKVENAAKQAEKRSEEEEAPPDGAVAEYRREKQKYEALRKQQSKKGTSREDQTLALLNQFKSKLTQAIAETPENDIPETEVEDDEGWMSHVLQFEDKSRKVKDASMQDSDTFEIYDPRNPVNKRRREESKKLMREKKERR
Chain of UniProt P29692 (P29692 whole entry, looked up): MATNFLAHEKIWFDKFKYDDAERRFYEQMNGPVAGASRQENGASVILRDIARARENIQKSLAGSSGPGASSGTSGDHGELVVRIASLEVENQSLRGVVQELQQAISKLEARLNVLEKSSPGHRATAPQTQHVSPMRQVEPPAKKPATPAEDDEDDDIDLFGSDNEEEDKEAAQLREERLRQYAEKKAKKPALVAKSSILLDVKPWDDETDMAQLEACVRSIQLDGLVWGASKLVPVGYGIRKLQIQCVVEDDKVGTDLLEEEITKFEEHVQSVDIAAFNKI
Chain of UniProt Q96LJ7 (Q96LJ7 whole entry, looked up): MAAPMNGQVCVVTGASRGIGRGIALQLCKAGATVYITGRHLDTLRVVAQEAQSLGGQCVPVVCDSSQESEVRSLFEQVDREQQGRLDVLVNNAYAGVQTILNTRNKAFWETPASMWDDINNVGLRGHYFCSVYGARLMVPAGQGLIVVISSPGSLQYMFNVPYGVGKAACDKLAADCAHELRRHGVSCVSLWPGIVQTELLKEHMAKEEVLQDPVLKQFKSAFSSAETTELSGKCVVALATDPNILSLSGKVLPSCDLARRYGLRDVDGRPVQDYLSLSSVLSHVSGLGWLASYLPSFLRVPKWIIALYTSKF
Chain of UniProt Q8N8J7 (Q8N8J7 whole entry, looked up): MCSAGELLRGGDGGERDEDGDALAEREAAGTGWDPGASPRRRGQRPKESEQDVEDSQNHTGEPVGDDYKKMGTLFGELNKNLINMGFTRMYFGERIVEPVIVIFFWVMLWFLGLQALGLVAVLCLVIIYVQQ
Chain of UniProt Q96EV8 (Q96EV8 whole entry, looked up): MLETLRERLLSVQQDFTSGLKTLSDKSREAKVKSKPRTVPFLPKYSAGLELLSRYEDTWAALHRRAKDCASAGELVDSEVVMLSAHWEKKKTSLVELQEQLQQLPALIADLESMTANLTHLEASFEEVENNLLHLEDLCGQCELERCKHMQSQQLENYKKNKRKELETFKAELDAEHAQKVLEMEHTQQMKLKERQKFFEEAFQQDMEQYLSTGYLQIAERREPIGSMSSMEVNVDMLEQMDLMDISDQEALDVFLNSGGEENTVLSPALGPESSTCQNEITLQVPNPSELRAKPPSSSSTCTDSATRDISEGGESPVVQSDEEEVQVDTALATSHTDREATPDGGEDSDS
Chain of UniProt O43237 (O43237 whole entry, looked up): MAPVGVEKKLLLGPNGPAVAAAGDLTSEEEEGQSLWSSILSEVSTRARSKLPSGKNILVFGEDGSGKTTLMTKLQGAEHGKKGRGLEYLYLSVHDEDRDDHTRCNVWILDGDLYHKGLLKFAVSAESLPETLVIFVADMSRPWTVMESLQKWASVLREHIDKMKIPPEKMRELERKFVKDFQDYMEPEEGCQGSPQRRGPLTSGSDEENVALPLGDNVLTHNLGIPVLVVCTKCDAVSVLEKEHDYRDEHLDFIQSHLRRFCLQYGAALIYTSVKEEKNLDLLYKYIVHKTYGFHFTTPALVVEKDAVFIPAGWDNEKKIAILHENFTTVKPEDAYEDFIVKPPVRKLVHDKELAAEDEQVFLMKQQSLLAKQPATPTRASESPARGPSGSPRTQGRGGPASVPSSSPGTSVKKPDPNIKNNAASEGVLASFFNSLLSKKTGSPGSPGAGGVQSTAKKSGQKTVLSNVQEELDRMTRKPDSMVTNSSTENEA
Chain of UniProt P24534 (P24534 whole entry, looked up): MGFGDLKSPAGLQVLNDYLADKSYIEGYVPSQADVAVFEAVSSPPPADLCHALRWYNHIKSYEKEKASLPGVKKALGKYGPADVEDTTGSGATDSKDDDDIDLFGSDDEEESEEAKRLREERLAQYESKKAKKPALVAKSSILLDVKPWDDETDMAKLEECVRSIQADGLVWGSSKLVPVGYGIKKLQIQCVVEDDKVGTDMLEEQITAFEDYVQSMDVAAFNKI
Chain of UniProt Q96DA6 (Q96DA6 whole entry, looked up): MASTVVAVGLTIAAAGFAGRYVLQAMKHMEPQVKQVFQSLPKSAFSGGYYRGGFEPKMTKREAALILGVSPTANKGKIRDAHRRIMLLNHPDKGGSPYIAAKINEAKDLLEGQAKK

Target | log2 fold change [1] | log2 fold change (filanesib) | log2 fold change (zotarolimus) | log2 fold change (idasanutlin) | log2 fold change (alisertib) | log2 fold change [2] | log2 fold change (gefitinib) | log2 fold change [3] | log2 fold change (lapatinib) | log2 fold change (pictilisib)
DDX39A (UniProt O00148) | 0.135 | -0.021 | -0.017 | -0.093 | 0.066 | -0.16 | -0.015 | -0.028 | -0.007 | 0.012
EEF1D isoform 2 (UniProt P29692) | -0.038 | 0.034 | 0.036 | -0.042 | -0.016 | 0.028 | 0.028 | -0.011 | 0.022 | -0.01
EDC4 (UniProt Q6P2E9) | 0.018 | 0.106 | 0.001 | 0.044 | -0.028 | 0.062 | -0.004 | 0 | 0.007 | 0.006
FAF2 (UniProt Q96CS3) | -0.019 | -0.022 | 0.035 | 0.007 | 0.004 | -0.011 | 0.056 | 0.009 | 0.029 | 0.017
CTSB (UniProt P07858) | 0.044 | -0.16 | 0.044 | 0.032 | 0.007 | -0.006 | 0.024 | 0.03 | -0.016 | 0.043
EEF1B2 (UniProt P24534) | 0.033 | 0.031 | 0.035 | 0.007 | 0.023 | 0.03 | 0.024 | -0.061 | -0.029 | 0.014
DIAPH1 (UniProt O60610) | 0.008 | 0.083 | 0.081 | 0.04 | -0.099 | -0.06 | 0.046 | -0.193 | 0.075 | 0.006
FADS1 (UniProt F5GYH4) | -0.373 | – | – | – | – | – | – | – | – | –
DYNC1I2 isoform 5 (UniProt Q13409) | 0.012 | 0.003 | 0.025 | 0.025 | -0.051 | 0 | -0.003 | 0.004 | 0.021 | 0.035
CTU1 (UniProt Q7Z7A3) | 0.045 | -0.193 | 0.022 | -0.037 | -0.063 | -0.061 | -0.024 | 0.025 | -0.085 | -0.005
FAM241A (UniProt Q8N8J7) | 0.226 | -0.828 (active) | -0.045 | 0.018 | -0.038 | 0.042 | 0.044 | -0.006 | -0.038 | 0
EIF4E2 (UniProt O60573) | -0.062 | -0.089 | 0.058 | 0.024 | 0.059 | -0.043 | 0.043 | -0.251 | 0.033 | –
DYNC1LI2 (UniProt O43237) | -0.19 | 0.384 | 0.005 | 0.092 | -0.053 | 0.101 | -0.099 | -0.119 | 0.116 | -0.223
EXTL2 (UniProt Q9UBQ6) | 0.051 | -0.023 | -0.147 | -0.121 | -0.144 | -0.094 | 0.075 | 0.123 | 0.05 | -0.111
CTSZ (UniProt Q9UBR2) | 0.073 | -0.05 | 0.011 | -0.019 | -0.079 | -0.172 | 0.035 | 0.07 | 0.015 | 0.176
DLD (UniProt P09622) | -0.003 | -0.106 | -0.032 | 0.004 | -0.024 | -0.056 | -0.096 | 0.036 | -0.015 | 0.067

Target | log2 fold change [1] | log2 fold change (filanesib) | log2 fold change (zotarolimus) | log2 fold change (idasanutlin) | log2 fold change (alisertib) | log2 fold change [2] | log2 fold change (gefitinib) | log2 fold change [3] | log2 fold change (lapatinib) | log2 fold change (pictilisib)
DAG1 (UniProt Q14118) | 0.005 | 0.054 | -0.045 | -0.047 | -0.075 | 0.105 | 0.032 | 0.082 | -0.015 | 0.115
DDB1 (UniProt Q16531) | -0.024 | -0.015 | -0.017 | -0.029 | -0.06 | 0.006 | -0.012 | 0.061 | -0.022 | 0.025
DTNBP1 (UniProt Q96EV8) | -0.033 | -0.115 | -0.009 | -0.068 | -0.003 | 0.004 | 0.018 | 0.044 | -0.041 | 0.073
DNAJC19 (UniProt Q96DA6) | 0.096 | -0.155 | 0.016 | -0.004 | -0.022 | -0.205 (active) | 0.006 | 0.045 | -0.012 | 0.025
CWC27 (UniProt Q6UX04) | 0.047 | -0.017 | -0.068 | 0.014 | -0.043 | 0.061 | 0.021 | -0.046 | -0.004 | -0.036
EXOC7 (UniProt Q9UPT5) | 0.023 | 0.032 | 0.01 | -0.076 | -0.024 | 0.149 | -0.054 | -0.053 | -0.031 | -0.057
EEF1AKNMT (UniProt Q8N6R0) | -0.256 | -0.052 | 0.096 | 0.013 | -0.035 | 0.037 | 0.065 | -0.037 | -0.014 | 0
ERLIN2 (UniProt O94905) | -0.006 | 0.039 | 0.034 | 0.09 | -0.085 | -0.143 | -0.058 | -0.076 | -0.019 | -0.09
DNAH11 (UniProt Q96DT5) | 0 | 0.047 | 0.04 | 0.03 | -0.025 | -0.137 | -0.002 | -0.203 | 0.216 | 0.552
DNAJB1 (UniProt P25685) | 0.07 | -0.013 | 0.007 | -0.032 | -0.063 | 0.046 | 0.06 | 0.003 | -0.032 | 0.005
DHRS1 (UniProt Q96LJ7) | 0.159 | 0.061 | 0.448 | 0.952 (active) | -0.025 | 0.115 | 0.494 | -0.113 | 0.096 | 0.009
DHCR7 (UniProt Q9UBM7) | -0.182 | -0.025 | -0.088 | -0.278 | 0.01 | 0.101 | 0.088 | -0.167 | -0.009 | -0.115
CUEDC2 (UniProt Q9H467) | 0.233 | 0.018 | 0 | 0.005 | -0.035 | -0.018 | 0.168 | 0.023 | -0.035 | 0.014
DMXL1 (UniProt Q9Y485) | 0.023 | 0.046 | -0.008 | -0.012 | -0.003 | 0.02 | -0.029 | -0.003 | -0.02 | -0.015
EEF1G isoform 2 (UniProt P26641) | -0.017 | 0.012 | 0.027 | -0.014 | -0.046 | -0.016 | 0.018 | -0.083 | 0.041 | -0.06
